Assay results reported in PubChem BioAssay AID2315 (National Center for Advancing Translational Sciences (NCATS), 2010).
Hit rate of the full screen: of about 290,000 compounds, about 27,000 (9.3%) were called active. The list comes from a sample in which actives are over-represented; it also holds similar structures and randomly drawn compounds. Values without a mark were called inactive. No stated cut-off is given here; in the data, active means inhibition mostly above about 28% (no sharp cut-off); inactive means mostly below about 43%.

Experiment: A qHTS for Small Molecule Inhibitors of Shiga Toxin; further: 0% is about no effect
Conditions: Vero cells, Shiga toxin protein synthesis inhibition reporter; at 38.7 µM, hits give high values

Point of comparison: `O=C(Nc1cccc([N+](=O)[O-])c1)Nn1cnnc1`, inhibition -6.68%. Against it:
- CCC(=O)Nc1nnc(S(=O)(=O)N2CCCc3ccccc32)s1 — higher, -3.3%
- O=C(Nc1ccc(C(=O)O)cc1)/C(=C\c1ccccc1)NC(=O)c1ccc(Br)cc1 — lower, -9.04%
- CC(=O)c1c(C)oc2ccc(NS(=O)(=O)c3ccccc3)cc12 — higher, -6.31%
- CC(C)CC(=O)c1c[nH]c(C(=O)NCc2ccccc2)c1 — lower, -10%
- CCOc1ccc(NC(=O)CCC(=O)NNC(=O)NC2CCCCC2)cc1 — lower, -9.72%
- CCOCCCNC(=O)c1cn(CC(C)C)c(=O)c2c1c1ccccc1n2C — higher, -4%
- Cc1ccccc1C(=O)NC(=S)Nc1ccc(N2CCN(C(=O)c3ccccc3)CC2)cc1 — lower, -15.7%
- CC(C)CC(CCc1ccccc1)OS(N)(=O)=O (centres undefined) — higher, 7.41%
- CC(=O)N1c2ccc(S(=O)(=O)N3CCC(C(=O)NC4CCCC(C)C4C)CC3)cc2CC1C (centres undefined) — higher, -3.25%
- CCOc1ccccc1-c1cc(C(=O)N2CCOCC2)c2ccccc2n1 — lower, -10.7%
- COc1ccc(NS(=O)(=O)c2cc3c(cc2C)N(C(C)=O)CCO3)cc1 — higher, 0.181%
- Cc1cccc(NC(=O)c2sc(-c3ccccc3)nc2-c2ccc([N+](=O)[O-])cc2)c1 — higher, -1.42%
- Cc1ccc(C(=O)Nc2nnc(-c3ccncc3)s2)o1 — lower, -10.6%
- Cc1onc(C(=O)NCc2ccc(F)cc2)c1[N+](=O)[O-] — higher, 15.4%
- Cc1cccc(NC(=O)c2cc([N+](=O)[O-])ccc2N2CCN(C)CC2)c1 — higher, 1.74%
- O=C(Cc1ccccc1F)NC1CCSc2ccccc21 (centres undefined) — higher, 8.44%
- CCOC(=O)c1ccc(NC(=O)c2ccc(NC(=O)C3CCCO3)cc2)cc1 (centres undefined) — higher, 21.1%
- CC(C)c1ccc(NC2CCCN(C(=O)c3ccncc3)C2)cc1 (centres undefined) — lower, -8.11%
- COC(=O)c1cc(NC(=O)c2cc(C(C)(C)C)nn2Cc2cccc(C)c2)ccc1N1CCOCC1 — higher, -6.65%
- O=C(Nc1nc2cc3c(cc2s1)OCCO3)c1cccc(S(=O)(=O)N2CCOCC2)c1 — higher, 53.6%
- COc1ccc(S(=O)(=O)N2CCOCC2)cc1C(=O)Nc1nc2ccccc2s1 — higher, -1.04%
- O=C(Nc1cccnc1)c1cc2cc(Br)ccc2oc1=O — higher, 28.7%
- COCc1nnc(NC(=O)CS(=O)(=O)Cc2ccccc2)s1 — higher, 3.05%
- CCCc1nnc(NC(=O)c2cc(OC)cc(OC)c2)s1 — higher, 34.6%
- O=C(Nc1cccnc1)c1cccc(S(=O)(=O)N2CCCC2)c1 — higher, 23.2%
- C/C(=N/NC(=S)Nc1ccccc1)c1ccc2c(c1)OCO2 — higher, 67.4%
- N#Cc1ccccc1NC(=O)c1ccc2c(c1)OCO2 — higher, 22.7%
- CCOC(=O)c1csc(CCNC(=O)c2oc3c(Cl)cc(C)cc3c2C)n1 — higher, 43.9%
- O=C(NCCS(=O)(=O)c1ccc(Br)cc1)c1ccccc1Cl — higher, -1.37%
- Cc1ccnc(NC(=O)C2CCN(S(=O)(=O)c3c(C)c(C)cc(C)c3C)CC2)c1 — higher, 8.68%
- COc1ccc(N(C(=O)CNC(=O)c2ccco2)C(C(=O)NCC2CCCO2)c2ccccc2)cc1Cl (centres undefined) — higher, 15.8%
- C/C(=N\NC(=O)C1(C)CC1(Br)Br)c1ccc(C)cc1C (centres undefined) — lower, -7.42%
- CCOC(OCC)OCC — higher, 11.5%
- COCCCN1C(=O)c2ccc(C(=O)OCC(=O)NCc3ccccc3OC)cc2C1=O — higher, 9.09%
- COc1ccccc1CNC(=O)c1ccc(CS(=O)(=O)c2ccccc2)o1 — higher, 2.09%
- COC(=O)CN1C(=O)[C@H]2[C@@H](C3CC3)N3C(=O)CN(Cc4ccc(-c5ccccc5)cc4)C(=O)[C@@]3(Cc3ccccc3)[C@H]2C1=O — higher, 9.74%
- CCOc1ccccc1-c1cc(C(=O)N/N=C(\C)c2cccnc2)c2ccccc2n1 — lower, -30.4%
- Cc1ccccc1/C=C\c1nc(O)c([N+](=O)[O-])c(=O)[nH]1 — lower, -14.2%
- Cc1ccc2[nH]c(=O)c(CN(C)S(=O)(=O)c3cccc4nonc34)cc2c1 — higher, -4.87%
- CCC1(CC)Cc2ccccc2-c2nc(CCl)[nH]c(=O)c21 — higher, -4.46%
- CCc1ccc(OCC(O)CN2CCN(CCO)CC2)cc1 (centres undefined) — lower, -8.28%
- COc1ccc(NC(=O)N2CCCC2C(=O)NCc2ccccc2Cl)cc1 (centres undefined) — higher, -3.06%
- CC(NC(=O)c1ccco1)c1ccc2c(c1)OCO2 (centres undefined) — lower, -15.1%
- CCC(C)(C)NC(=O)C(c1ccc(O)cc1)N(Cc1ccco1)C(=O)CCC(=O)Nc1ccccn1 (centres undefined) — lower, -12.1%
- Cc1ccc(C)c(S(=O)(=O)N2CCCOC2CNC(=O)C(=O)NC2CCCCC2)c1 (centres undefined) — higher, 20.6%
- CC(C)c1ccc(S(=O)(=O)N2CCN(C(=O)c3ccc(N4CCCC4)c([N+](=O)[O-])c3)CC2)cc1 — higher, 25.8%
- CC(Sc1nc(-c2ccccc2)cc(C(F)(F)F)n1)C(=O)Nc1ccc2c(c1)OCO2 (centres undefined) — lower, -14.3%
- O=C(Nc1ccc2c(c1)OCO2)c1sc2cc(Cl)ccc2c1Cl — lower, -13.4%
- O=C(Nc1ccc(Cl)cn1)c1ccc2c(c1)OCCO2 — higher, 32.4%
- O=C(Nc1cccc(S(=O)(=O)Nc2ccc(Cl)cc2)c1)c1ccc2c(c1)OCCO2 — higher, 11.3%
- CC(=O)c1ccc2c(c1)OCCOCCOc1ccc(C(C)=O)cc1OCCOCCO2 — higher, -5.3%
- COc1ccc(C(=O)Nc2cccnc2)cc1C(=O)Nc1cccnc1 — higher, 9.57%
- O=C(CN1CCc2cc3c(cc2C1)OCCCO3)Nc1ccccc1 — higher, 18.6%
- CN1CCC(CN)(N2CCN(c3ccccc3)CC2)CC1 — higher, -6.52%
- COc1cccc2sc(N(CCCN(C)C)C(=O)CCS(=O)(=O)c3ccccc3)nc12 — higher, 8.49%
- CC1(C)Cc2c(cnn2-c2cccc(F)c2)C(NC(=O)c2cc[n+]([O-])cc2)C1 (centres undefined) — higher, -5.88%
- Cc1cccnc1NC(=O)Cn1c(=O)oc2ccccc21 — higher, 30.2%
- Cc1ccc(S(=O)(=O)c2c[nH]c3ccc(Cl)cc3c2=O)cc1 — higher, -4.43%
- CC(NC(=O)Nc1cccc([N+](=O)[O-])c1)c1ccc2c(c1)OCO2 (centres undefined) — higher, 6.02%
- O=C(Nc1ccc(NC(=O)c2ccco2)c(Cl)c1)c1cccc([N+](=O)[O-])c1 — higher, 15.6%
- CCSc1ccccc1C(=O)Nc1ccc2c(c1)OCO2 — higher, 45.1%
- O=C(c1ccc2c(c1)OCO2)N1CCOCC1 — higher, 1.95%
- O=C(Nc1ccc(C(=O)N2CCCCC2)cc1)c1cccc([N+](=O)[O-])c1 — higher, 27.3%
- O=C(Nc1ccc2c(c1)OCO2)c1ccc(N2C(=O)c3ccccc3C2=O)cc1 — higher, 17.3%
- CCN(CCCNC(=O)c1ccc2c(c1)NC(=O)CN2C)c1cccc(C)c1 — higher, -5.92%
- COc1ccc(NC(=O)C2=CC(c3ccc(OC)c(OC)c3)=NS(=O)(=O)N2C)cc1 — higher, 7.8%
- O=C(CN1CCCCCC1)Nc1ccc(Cl)cc1F — higher, 1.73%
- O=c1ccc2cc(S(=O)(=O)Nc3ccccc3F)ccc2o1 — lower, -8.1%
- CCc1nc2cccnc2n1-c1ccc(C(=O)O)cc1 — higher, -6.32%
- Cc1c(Cl)cccc1NC(=S)NCC(O)c1ccccc1 (centres undefined) — higher, 8.12%
- CC(=O)Nc1ccc(-c2csc(NC(=O)Nc3ccccc3)n2)cc1 — higher, 42%
- Cn1nnnc1SCC(=O)Nc1nc2ccccc2s1 — higher, 25.2%
- COc1ccc(C(=O)NC2CC(C)(C)Cc3c2cnn3-c2ccccc2)c(OC)c1 (centres undefined) — higher, -3.27%
- CC(C)S(=O)(=O)c1csc(NC(=O)Nc2ccc(Cl)cc2)c1Cl — higher, 37.4%
- COc1ccccc1Nc1cc(C(=O)NCCCN(C)C2CCCCC2)c2ccccc2n1 — lower, -10.8%
- Cc1ccc(SCC(=O)c2cc(C)c(OC(=S)N(C)C)c(C)c2)cc1 — higher, 37.1%
- Cc1cc(C)n2nc(CNS(=O)(=O)c3c(F)c(F)c(F)c(F)c3F)nc2n1 — higher, 9.24%
- COc1cccc(NC(=O)N2CCC(NC(=O)C(Cc3cccc(C)c3)NC(C)=O)CC2)c1 (centres undefined) — higher, 1.56%

For `Cc1cccc(NC(=O)c2ccc([N+](=O)[O-])o2)c1`, the inhibition was 55.5% (active).
With `Cc1onc(NC(=O)c2ccc([N+](=O)[O-])o2)c1Br` the inhibition was 71.2% (active).
In the case of `COCc1nnc(NC(=O)c2ccc3c(c2)OCO3)s1`, the inhibition is reported as 59.3% (active).
With `O=C(Nc1ccccc1)c1ccc2c(c1)OCO2` the inhibition was 58.7% (active).
With `O=C(Nc1nc2ccccc2s1)c1ccc2c(c1)OCO2` the inhibition was 39.2% (active).
In the case of `O=C(Nc1cccnc1)c1noc2c1CCCCC2`, the inhibition is reported as 29% (active).
With `Cc1nc(NC(=O)c2ccc3c(c2)OCCO3)ccc1Br` the inhibition was 90.6% (active).
For `CC(Sc1nc2cc(Cl)ccc2s1)C(=O)Nc1ccc2c(c1)OCO2` (centres undefined), the inhibition was 0% (active).
In the case of `O=C(Nc1cccnc1)c1ccc2c(c1)OCO2`, the inhibition is reported as 33% (active).
For `O=C(Nc1ccccc1)c1ccc2c(c1)OCCCO2`, the inhibition was 58.6% (active).
With `O=C(Nc1cccc([N+](=O)[O-])c1)c1ccc2c(c1)OCO2` the inhibition was 58.7% (active).
With `O=C(Nc1ccc(C2CC2(Cl)Cl)cc1)c1cccc([N+](=O)[O-])c1` (centres undefined) the inhibition was 76.3% (active).
For `CC(C)C(=O)Nc1cccc(C(=O)Nc2ccc3c(c2)OCO3)c1`, the inhibition was 143% (active).
In the case of `O=C(Nc1ccc(N2CCOCC2)cc1)c1ccc2c(c1)OCO2`, the inhibition is reported as 76.4% (active).
For `O=C(Nc1ccccc1)Nc1nc2ccccc2s1`, the inhibition was 106% (active).
